Data on 40 compounds can be found in PubChem BioAssay (Tox21).

Where “and” joins values, the source holds several entries; their conditions need not be identical. Identical values can stand only once. Inconclusive results are not listed. Where a call stands in place of a potency, no number is given. Some structures have more than one record in an assay (separate samples or runs), and their calls can disagree. Calls of active or inactive are those of the source. Calls come from the whole dose curve; as a rule, active = well fitted cell-killing curve with a large enough effect in the repeat runs; inconclusive = weak or mixed curves, or effect the other way; inactive = no such curve, though single readings can be large or run the other way.
Potency is the fitted concentration of half-maximal effect.

The experiment is described as follows: qHTS assay to identify small molecule agonists of the farnesoid-X-receptor (FXR) signaling pathway - cell viability counter screen (AID 743218). Note: nearly all actives have a fitted effect of over 45% in size. The note with it: FXR-bla HEK293T viability, CellTiter-Glo luminescence, 16 h; series mostly up to 62.6 µM; viability change, negative = cytotoxic: at the top concentration. From the text:
U.S. Tox21 Program National Center for Advancing Translational Sciences [NCATS] NIH Chemical Genomics Center [NCGC] U.S. Environmental Protection Agency [EPA] National Institutes of Environmental Health Sciences [NIEHS] National Toxicology Program [NTP] U.S. Food and Drug Administration [FDA] Tox21 Assay Overview: The farnesoid-X-receptor (FXR), a nuclear hormone receptor, is highly expressed in liver, intestine, kidney and adrenal cortex. Natural ligands of FXR are the bile acids (Cholic acid, Chenodeoxy cholic acid etc). FXR is an important regulator of diverse metabolic pathways, including the bile acid homeostasis, lipid and glucose metabolisms. FXR regulates the expression of target genes by binding either as a monomer or as a heterodimer with the retinoid X receptor (RXR). Numerous studies have reported that FXR exerts protective function during cholestasis, diabetes, liver regeneration, and cancer. To identify compounds that activate FXR signaling, GeneBLAzer FXR-UAS-bla HEK 293T cell line (Invitrogen, Carlsbad, CA) containing a beta-lactamase reporter gene under the control of a UAS response element was used to screen the Tox21 10K compound library. The cytotoxicity of the Tox21 compound library against the FXR-bla cell line was tested in parallel by measuring the cell viability using CellTiter-Glo assay in the same wells.
Tox21 Assay Protocol Summary: FXR-bla cells were dispensed at 5000 cells/5uL/well in 1536-well black wall/clear bottom plates using a Multidrop Combi (Thermo Fisher Scientific, Waltham, MA) dispenser. After the assay plates were incubated at 37 C and 5% CO2 for 5 h, 23 nL of compounds dissolved in DMSO, positive controls or DMSO only was transferred to the assay plate by a Pintool station (Kalypsys, San Diego, CA). The assay plates were incubated at 37C for 16 h. After 1 uL of LiveBLAzerTM B/G FRET substrate was added using a Bioraptr Flying Reagent Dispenser (FRD) workstation (Beckman Coulter, Indianapolis, IN), the plates were incubated at room temperature for 2 h, and fluorescence intensity was measured by an Envision plate reader (PerkinElmer, Shelton, CT). For cell viability readout that measures cytotoxicity, 4uL/well of CellTiter-Glo reagent was added into the assay plates using a Bioraptr FRD. After 30 min incubation at room temperature, the luminescence intensity in the plates was measured using a ViewLux plate reader (PerkinElmer).
A general note: Quantitative high-throughput screening tests each substance at several concentrations.
On to `Nn1cnnc1`, for which the “viability change, negative = cytotoxic” value was 1.98% (inactive). The same measure, in the same setting: in the case of `CC(C)(c1cc(Cl)c(O)c(Cl)c1)c1cc(Cl)c(O)c(Cl)c1` it was -35.1% (inactive).

`C1=Cc2cccc3cccc1c23`: the Potency result is “inactive”.

For `Nc1ccc(-c2ccc(N)c(N)c2)cc1N`, the Potency result is “inactive”. On the same count and under the same terms, in the case of `NC(=S)Nc1ccccc1` it was “inactive”. In the case of `O=c1oc2ccccc2c(O)c1C(CC(O)c1ccc(-c2ccc(Br)cc2)cc1)c1ccccc1` (stereo not given), the “viability change, negative = cytotoxic” value was -0.956% (inactive). On to `CCCCCCCCC(=O)NCc1ccc(O)c(OC)c1`, for which the Potency result is “inactive”. On the same count and under the same terms, in the case of `CNC(=O)N(C)c1nnc(C(C)(C)C)s1` it was “inactive”; in that of `CCCCNC(=O)n1c(NC(=O)OC)nc2ccccc21`, “inactive”; in that of `O=C(O)C(F)(F)C(F)(F)C(F)(F)C(F)(F)C(F)(F)C(F)(F)C(F)(F)F`, “inactive”. The same measure, in the same setting: in the case of `CCCCN(CC)c1c([N+](=O)[O-])cc(C(F)(F)F)cc1[N+](=O)[O-]` it was “inactive”. Still for that read-out and setting: next, `CCC(CC)Nc1c([N+](=O)[O-])cc(C)c(C)c1[N+](=O)[O-]`: “inactive”. Regarding `C[C@]12CCC(=O)C(O)=C1CC[C@@H]1[C@@H]2CC[C@]2(C)C(=O)CC[C@@H]12`, the Potency result is “inactive”. As to `CC(O)CCO` (stereo not given), the “viability change, negative = cytotoxic” value was 10.9% (inactive). Turning to `CCC(C)c1cc([N+](=O)[O-])cc([N+](=O)[O-])c1O` (stereo not given), the “viability change, negative = cytotoxic” value was -2.41% (inactive). The same measure, in the same setting: next, `OCC(O)CO`: 11.1% (inactive). `CCC(C)c1ccc(O)cc1` (stereo not given): the Potency result was “inactive”. Turning to `c1ccc(-c2cccc(-c3ccccc3)c2)cc1`, the “viability change, negative = cytotoxic” value is -5.88% [at 81.1 µM] (inactive). For the compound `CC(C)Oc1cc(-n2nc(C(C)(C)C)oc2=O)c(Cl)cc1Cl`, the Potency entry was “inactive and 38.9 µM (active)”. The same measure, in the same setting: next, `CCC(C)(C)c1ccc(O)cc1`: “inactive”. In the case of `Nc1ccc(Cl)c(Cl)c1`, the “viability change, negative = cytotoxic” value is 18.6% [at 81.1 µM] (inactive). As for `Clc1nc(Cl)nc(Cl)n1`, the Potency entry was “inactive”. Same read-out and setting: in the case of `CC(C)c1ccc(CO)cc1` it was “inactive”; in that of `c1ccc(P(c2ccccc2)c2ccccc2)cc1`, “inactive”. `Oc1ccc(-c2ccccc2)cc1`: the “viability change, negative = cytotoxic” value was -17.6% (inactive). Take `O=P(Oc1ccccc1)(Oc1ccccc1)Oc1ccccc1`: the Potency entry was “inactive”.

For `CCCCCCCCOC(=O)c1ccccc1C(=O)OCCCCCCCC`, the Potency result was “inactive”. On the same count and under the same terms, next, `Cc1ccccc1[N+](=O)[O-]`: “inactive”. The same measure, in the same setting: in the case of `c1nc[nH]n1` it was “inactive”.

With `Cc1cc(Cl)ccc1OCCCC(=O)O`, the Potency entry is “inactive”. Same read-out and setting: next, `CCN(CC)C(=O)/C(Cl)=C(\C)OP(=O)(OC)OC`: “inactive”. In the case of `Cc1cc(C)cc(C)c1`, the Potency entry was “inactive”.

On to `O=P(O)(O)CCCl`, for which the Potency result is “inactive”.

Regarding `c1ccc(N=Nc2ccccc2)cc1`, the Potency entry is “inactive”. Take `ClC1C(Cl)C(Cl)C(Cl)C(Cl)C1Cl` (stereo not given): the Potency result is “inactive”. Same read-out and setting: next, `CCCCC(CC)COC(=O)Cl` (stereo not given): “inactive”. Same read-out and setting: in the case of `C=CCc1ccc2c(c1)OCO2` it was “inactive”; in that of `Cc1ccc(OP(=O)(Oc2ccc(C)cc2)Oc2ccc(C)cc2)cc1`, “inactive”. Still for that read-out and setting: next, `O=Cc1ccco1`: “inactive”. On to `N#CC(Br)Br`, for which the “viability change, negative = cytotoxic” value is 20.3% (inactive).
